The results in this text go back to PubChem BioAssay AID1347431 (National Center for Advancing Translational Sciences (NCATS), 2020).

The whole screen tested about 1,200 compounds, of which fewer than 10 were called active. Calls follow the shape of the dose curve; as a rule, active = well fitted curve in the direction sought with a large enough effect; inconclusive = small, poorly fitted or top-dose-only effect, or another doubt; inactive = no such curve, though single readings can be large or run the other way. A selection follows.

The nature of the test: Confirmatory qHTS assay for inhibitors of Activation Induced Cytidine Deaminase (AID): UDG signals. To be noted: UDG coupled enzyme activity counter-screen; series mostly up to 115 µM. The source says: Assay Provider (PI) Patricia Gearhart Ph.D.
National Institute on Aging
National Institute of Health (NIH), Bethesda, MD
Assay Provider (PI) Rahul Kohli Ph.D.
Perelman School of Medicine
University of Pennsylvania, Philadelphia, PA
Activation-Induced Deaminase (AID) is a cytosine deaminase which converts cytosine into uracil within stretches of ssDNA. The presence of uracil in DNA initiates a cascade of mutagenic DNA repair to introduce point mutations and DNA double strand breaks. Specific targeting of AID to the immunoglobulin heavy chain loci (Igh) promotes mutagenesis in the antibody variable region for somatic hypermutation (SHM) or switch regions leading to class switch recombination (CSR). However, AID also plays a role in accumulating unnecessary mutations across the genome. Mis-targeting of AID results in the initiation of tumor development and leads to greater drug resistance among cancer cells when continually expressed. To identify an AID inhibitor, a small molecule library will be screened in collaboration with NCATS core facility at NIH. To confirm biological function, inhibitors will be examined in an in vitro murine B-cell activation assay and subsequent secondary validation screens. Top molecules will be further screened to identify inhibitory efficacy against a wild type primary splenocytes assay. Using these approaches, we hope to identify a small molecule with great efficacy and low toxicity for use as a molecular probe to further characterize AID's intricacies, or even as a therapeutic.
A FRET based analysis of cytosine deamination, was developed to identify potential inhibitors of AID catalytic activity. This screen has two signal output, Read 1 evaluates the AID inhibition response. The second readout (Read 2) evaluates UDG response and is uses as a counterscreen to exclude false positive inhibitors. Inhibition in AID and inactivity in the UDG signal is the desired outcome for this assay.
SEQUENCE No. (e.g., 1, 2, 3, etc.); […] (e.g., Cells, Incubation, Reagent, etc.); VALUE; DESCRIPTION
1a; Reagent; 3 uL; [4/3x] 1 uM AID/2.67 U/mL UDG
1b; Reagent; 3 uL; 2 U/mL UDG
1c; Reagent; 3 uL; 1 uM AID
2a; Compound; 46 nL; Follow-up plates (0.64 uM - 10 mM)
2b; Control; 46 nL; ATA ([…] - 10 mM)
3; Time; 10 min; incubation at room temperature
5; Time; 4 hr; incubation at room temperature
6; Reagent; 4 uL; [2x] 250 mM NaOH
7; Time; 15 sec; centrifuge at 1000 rpm
8; Time; 30 min; incubation at room temperature
9a; Detection; fluorescence (Read 1: AID); EnVision (PerkinElmer) plate reader, 540 excitation and 590 emission filters
9b; Detection; fluorescence (Read 2: UDG); EnVision (PerkinElmer) plate reader, 560 excitation and 665 emission filters
NOTES (numbers refer to sequence above)
1a; Reagents were dispensed in a medium-binding black solid-bottom Greiner plates (789176F) using a BioRptr liquid dispenser. Dispense 3 uL of [4/3x] 1 uM AID (provided by Kohli lab) and [4/3x] 2 U/mL UDG (NEB M0280L) into columns 1, 2, 5 to 48.
1b; Dispense 3 uL of [4/3x] 2 U/mL UDG into column 3.
1c; Dispense 3 uL of [4/3x] 1 uM AID into column 4.
2a; Compound (7-points [uM]: 0.64; 3.2; 16; 80; 400; 2,000; 10,000; […]) double pin-transferred (Dip Factor = 2) using the Kalypsys (Wako USA) pintool equipped with a 1536 pinhead for a final concentration range of 7.32 nM - 114 uM.
2b; 10 mM Aurintricarboxylic Acid (Sigma A1895) (ATA, 8-point, n = 2, 1:2.5 dilution in column 2) double pin-transferred (Dip Factor = 2) using the Kalypsys (Wako USA) pintool equipped with a 1536 pinhead for a [final] range of 186 nM - 114 uM.
3; Room temperature incubation.
4; Dispense 1 uL of substrate mixture from the Kohli lab [4x] […] DJC20 and [4x] 250 nM DJC23 into columns 1 to 48 .
5; Room temperature incubation.
6; Dispense 4 uL of substrate mixture [2x] 250 mM NaOH into columns 1 to 48.
7; Centrifugation step to remove bubbles.
8; Room temperature incubation
9a; Fluorescence signal (column label AID) was read using the EnVision plate reader. […]
For `COc1cc2c(=O)c(S(=O)(=O)c3ccc(C)cc3)cn(Cc3cccc(C)c3)c2cc1OC`, the molecule was called inactive. The result for `O=C(Nc1cc(-c2ccccc2)sc1C(=O)O)c1cccc(F)c1` reads “inactive”; that for `C=Cc1ccc(CN2C(=O)N(c3ccc(C)c(C)c3)S(=O)(=O)c3ccccc32)cc1`, “inactive”. Then `O=S(=O)(NCCc1nnc2ccc(SCc3ccc(Cl)cc3Cl)nn12)c1ccccc1`, with “inactive”; and `COc1ccc(-c2cc3ncc(C(=O)c4cc([N+](=O)[O-])ccc4O)cn3n2)cc1`, with “inactive”. The result for `Cc1c(C(=O)N(C)c2ccccc2)sc2nc(-c3ccc(F)cc3)cn12` reads “inactive”. Regarding `CCOc1ccc2nc(Cl)c(C3CC(c4ccc(C)cc4)=NN3C(=O)CCC(=O)O)cc2c1` (centres undefined), the result was inactive. Then `COc1ccccc1-c1nn(CCC(=O)Nc2ccc(C)cc2)c2nc(C)cc(C)c12`, with “inactive”; and `Cc1ccc(C)c(N2CCN(C(=O)c3cnn(C(C)(C)C)c3C3CCN(C(=O)OC(C)(C)C)CC3)CC2)c1`, with “inactive”; and `COc1cc2c(cc1OC)C(COc1ccc(F)cc1)N(C(=O)c1cccc(F)c1)CC2` (centres undefined), with “inactive”. The result for `COc1ccc(OC)c(NC(=O)Cn2c(=O)cc(-c3ccccc3)c3c(C)nn(C)c32)c1` reads “inactive”; that for `Cc1nc2c(C(=O)NCc3ccccc3)c[nH]n2c(=O)c1Cc1ccccc1Cl`, “inactive”; that for `CCCCCSc1nnc2c(n1)OC(CC)Nc1ccc(Br)cc1-2` (centres undefined), “inactive”. For `CCCCN(CCCC)C(=O)c1cc2c(=O)n3cccc(C)c3nc2s1`, the molecule was classed as inactive. Then `CCOc1ccc(C(=O)/C=C/c2cn(CC(O)CN3CCCCCC3)c3ccccc23)cc1` (centres undefined), with “inactive”; and `CCCc1nc2ccccc2n2c(-c3ccccc3)c3c(=O)n(C)c(=O)n(C)c3c12`, with “inactive”. The result for `CCCN1CCN(CCCNC(=O)c2cc3c(Cl)nc4ccccc4c3s2)CC1` reads “inactive”; that for `COc1ccc(CSc2nc3ccncc3n2Cc2nc(-c3ccc(OC)c(OC)c3)oc2C)cc1`, “inactive”.

`COc1ccc(Cn2cc(C(=O)c3ccc(C)c(C)c3)c(=O)c3ccccc32)cc1`: the call was inactive. For `Cc1ccccc1NC(=O)c1c(NC(=O)C(F)(F)F)sc2c1CCCCC2`, the molecule was classed as inactive. Then `O=S1(=O)c2ccccc2N(Cc2ccc(Cl)cc2)c2ccccc21`, with “inactive”. As for `Cc1cccc(Cn2c(SCc3ccc(C(=O)N4CCCCCC4)cc3)nc3ccncc32)c1`, the outcome was inactive. Then `COCCc1nn2c(=O)cc(COC(=O)c3ccc(C(C)(C)C)cc3)nc2s1`, with “inactive”. As to `CCN(c1cccc(C)c1)S(=O)(=O)c1nnc(NC(=O)c2ccccc2Cl)s1`, the outcome was inactive. For the molecule `COc1ccccc1N1CCN(C(=O)c2cc3c(-c4ccccc4F)nn(C)c3s2)CC1`, the call was inactive. The result for `CCOc1cccc(C(=O)N(Cc2ccc(F)cc2)Cc2ccco2)c1` reads “inactive”. For `CCOc1ccc(CCNc2ncnc3onc(-c4ccc(Cl)cc4)c23)cc1OCC`, the call was inactive. The result for `Cc1cc(OCCCSc2nc(-c3ccc(C(C)(C)C)cc3)nc3cc(=O)[nH]n23)ccc1Cl` reads “inactive”. The result for `CCOc1ccc(Nc2c(S(=O)(=O)c3ccc(C)cc3)cnc3ccc(OC)cc23)cc1` reads “inactive”. The result for `CCn1cc2nc(SCc3cccc(C(F)(F)F)c3)n(CCc3ccccc3)c(=O)c2n1` reads “inactive”; that for `CCCCOc1ccc(C(=O)Nc2ccc(S(=O)(=O)Nc3nc(C)cc(C)n3)cc2)cc1`, “inactive”. On to `O=C(O)c1c(-c2ccccc2)oc2ccc(OCc3c(F)cccc3Cl)cc12`, for which the outcome was inactive. Regarding `O=C1c2ccccc2C(=O)C1(c1ccccc1)N1CCN(c2cccc(C(F)(F)F)c2)CC1`, the result was inactive. The result for `CC(=O)N1CCc2c(sc3c2c(=O)n(Cc2ccccc2)c(=O)n3Cc2cccc(Cl)c2)C1` reads “inactive”. As for `CCc1ccc(NC(=O)c2cnn(-c3c(C)cccc3C)c2C2CCN(C(=O)OC(C)(C)C)CC2)cc1`, the call was inactive. Then `CCOc1ccc(CNC(=O)c2c(C)nn(-c3ccc(F)cc3)c2-n2cccc2)cc1`, with “inactive”; and `COc1cc2c(cc1OC)C(COc1cc(C)cc(C)c1)N(C(=O)C(C)(C)C)CC2` (centres undefined), with “inactive”. The result for `COc1cc(NC(=O)Cn2cc(S(=O)(=O)N3CCC(C)CC3)c3ccccc3c2=O)cc(OC)c1OC` reads “inactive”; that for `COc1ccc(C)cc1N(C)C(=O)c1c2c(nc3ccccc13)C(=O)N(C1CCCCC1)C2`, “inactive”. Regarding `COc1cccc(C(=O)Nc2nc3nc(C)c(Cc4ccccc4)c(=O)n3[nH]2)c1`, the result was inactive. Then `Cn1c2ccccc2c2c(C(=O)N3CCN(c4cccc(C(F)(F)F)c4)CC3)cn(C3CCCCC3)c(=O)c21`, with “inactive”; and `O=C(CSc1nc(-c2ccc(F)cc2)nc2c1Cc1ccccc1O2)Nc1cccc(C(=O)O)c1`, with “inactive”; and `CC(C)Oc1ccc(C(=O)NCCc2csc(-c3cccc(F)c3)n2)cc1`, with “inactive”. With `CCc1ccc(OCC(=O)N(Cc2ccco2)Cc2ccco2)cc1`, the molecule was classed as inactive. Then `Cc1ccc2c(c1)C(c1ccc(F)cc1)N(C(=O)c1ccc(OC(C)C)cc1)CC(=O)N2` (centres undefined), with “inactive”. `Cc1ccc(Cl)cc1N1CCN(C(=O)c2nn(C)c3c2CS(=O)(=O)c2ccccc2-3)CC1`: the molecule was classed as inactive. Consider `CC(C)c1ccc(NC(=O)CSC2=Nc3ccccc3C3=NC(CCC(=O)NCc4ccco4)C(=O)N23)cc1` (centres undefined), for which the outcome was inactive. In the case of `CCOc1ccc(CCNC(=O)c2cn(CC)c3ccc(S(=O)(=O)N4CCCCCC4)cc3c2=O)cc1OCC`, the call was inactive.

On to `COc1cccc(CNC(=O)c2oc3ccc4c(c3c2C)C(=O)CC(C)(C)O4)c1OC`, for which the molecule was called inactive.

On to `O=C(NCCn1cc(SCc2ccccc2F)c2ccccc21)c1cccs1`, for which the outcome was inactive.

Turning to `Cc1ccc(Cl)cc1NC(=O)c1oc2c(c1C)-c1[nH]ncc1CC2`, the call was inactive. The result for `CN(C)c1ccc(Nc2ncnc3sc4c(c23)CCCC4)cc1` reads “inactive”; that for `CCOC(=O)c1c(Oc2ccc(C(C)=O)cc2)nnc(-c2ccccc2)c1-c1ccccc1`, “inactive”; that for `O=C(O)c1ccc2c(c1)N(Cc1ccc(F)cc1Cl)C(=O)c1ccccc1S2`, “inactive”. Then `CCCCCN1C(C(=O)c2ccccc2)=C(OC(=O)CC)c2ccccc2S1(=O)=O`, with “inactive”. Regarding `O=C(CCS(=O)(=O)c1nc(-c2cccs2)cc(C(F)(F)F)n1)Nc1ccc(OC(F)(F)F)cc1`, the call was inactive. `CCc1ccc(C(c2ccccc2)c2c(C)[nH]c3ccccc23)s1` (centres undefined): the molecule was classed as inactive. The result for `Cc1ccc2c(c1)-c1ncc(C(=O)c3cc(Br)ccc3O)cc1CO2` reads “inactive”.

Take `Cc1ccc(Nc2nnc(-c3ccc(C)c(S(=O)(=O)N4CCN(C)CC4)c3)c3ccccc23)c(C)c1`: the molecule was called inactive.
